# Source: PubChem
# Most compounds without a hit are left out; they make up all but 1.9% or so of the library.
# bovine MsrA act = bovine MsrA enzyme activators, primary screen, biochemical, absorbance, HTS; Methionine sulfoxide reductase A (Bos taurus); purified bovine MsrA, absorbance read-out; activation, % at 10.6 µM; hit rate 0.3% among 360,000; in the data active = activation above about 7.5%;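 note: 0% = vehicle and 100% = reference activator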
# HTR5A ag = HTR5A agonists in luminescence cell assay, primary screen, counter-screen for OPRM1-OPRD1 heterodimer agonist project, full-deck HTS. 5-hydroxytryptamine receptor 5A (Homo sapiens), P47898. cell-based. activation, % at 9.3 µM. hit rate 0.61% among 340,000; in the data active = activation mostly above about 9.5%, no sharp cut-off; inactive = mostly below about 7.6%;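 note: 0% = cells with vehicle only and 100% = reference agonist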
# MsrA inhibitor = bovine MsrA enzyme inhibitors, primary screen, biochemical, absorbance, HTS. purified bovine MsrA, absorbance read-out. inhibition, % at 15.5 µM. AID 651718, 2012. Methionine sulfoxide reductase A (Bos taurus). hit rate 0.75% among 360,000;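 note: 0% = vehicle wells with enzyme and 100% = reference inhibitor wells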
# OPRM1-OPRD1 inv = inverse agonists of MOR-DOR heterodimerization, primary screen, cell-based, luminescence. cell-based MOR-DOR heterodimer luminescence, inverse agonism. inhibition, % at 9.3 µM. hit rate 0.21% among 340,000; in the data active = inhibition above about 22%, passing the limit was not always enough;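 note: 0% = cells with DMSO and 100% = wells without cells with DMSO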
# Target sequence (P35372 whole entry, looked up): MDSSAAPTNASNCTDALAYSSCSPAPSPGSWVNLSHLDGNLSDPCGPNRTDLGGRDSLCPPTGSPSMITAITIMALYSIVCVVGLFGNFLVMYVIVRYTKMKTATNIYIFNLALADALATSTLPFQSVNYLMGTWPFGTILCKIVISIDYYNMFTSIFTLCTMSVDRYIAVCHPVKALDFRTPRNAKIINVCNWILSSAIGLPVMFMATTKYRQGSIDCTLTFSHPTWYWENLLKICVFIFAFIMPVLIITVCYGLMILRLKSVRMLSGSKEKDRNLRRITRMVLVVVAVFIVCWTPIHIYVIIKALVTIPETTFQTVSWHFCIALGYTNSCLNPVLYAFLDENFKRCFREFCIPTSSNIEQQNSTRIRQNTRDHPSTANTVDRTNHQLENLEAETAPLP
# Target sequence (P41143 whole entry, looked up): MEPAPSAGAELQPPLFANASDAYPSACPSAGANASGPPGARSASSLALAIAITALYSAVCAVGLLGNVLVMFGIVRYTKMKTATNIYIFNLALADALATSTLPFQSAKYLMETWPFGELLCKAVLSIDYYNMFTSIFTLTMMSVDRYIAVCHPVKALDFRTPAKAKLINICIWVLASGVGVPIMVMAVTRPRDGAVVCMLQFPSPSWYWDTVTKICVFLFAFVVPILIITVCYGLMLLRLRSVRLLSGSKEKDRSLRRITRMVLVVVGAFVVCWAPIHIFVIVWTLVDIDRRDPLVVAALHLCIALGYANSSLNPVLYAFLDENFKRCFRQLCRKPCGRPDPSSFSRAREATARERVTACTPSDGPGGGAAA
# HTR5A inv ctr = HTR5A inverse agonists in luminescence cell assay, primary screen, counter-screen for OPRM1-OPRD1 heterodimer inverse agonist project, full-deck HTS; inhibition, % at 9.3 µM; 5-hydroxytryptamine receptor 5A (Homo sapiens), P47898; AID 504634, 2011; hit rate 0.083% among 340,000; HTR5A cell line, inverse agonism; in the data active = inhibition mostly above about 23%, no sharp cut-off; inactive = mostly below about 18%;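 note: 0% = cells with DMSO and 100% = no-cell wells with DMSO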
# OPRM1-OPRD1 ag = agonists of OPRM1-OPRD1 heterodimerization, primary screen, cell-based, luminescence; activation, % at 9.3 µM; hit rate 0.3% among 340,000; AID 504326, 2011; cells; in the data active = activation above about 18%;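 note: 0% = vehicle-treated cells and 100% = reference agonist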
# MsrA conf = bovine MsrA inhibitors, retest, confirmation, biochemical, absorbance, HTS | purified bovine MsrA, absorbance read-out | shares compounds with MsrA inhibitor | AID 651822, 2012 | hit rate 41% among 2,300 | inhibition, % at 15.5 µM;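 note: coupled to thioredoxin reductase with NADPH and selenocystamine and DMSO as substrate; 0% = vehicle only and 100% = full effect of reference inhibitor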
# * hit, by the source's call; . = no result shown. Cut-off read from the data, not from the text of the source, unless noted: active = inhibition above about 4.5%; inactive = the rest.
SMILES,bovine MsrA act,HTR5A ag,MsrA inhibitor,OPRM1-OPRD1 inv,HTR5A inv ctr,OPRM1-OPRD1 ag,MsrA conf
CC(Nc1cc(N2CCN(S(=O)(=O)N(C)C)CC2)ccc1[N+](=O)[O-])c1ccccc1 (stereo not given),-4,-5,8.5*,17,13,-3,8.0*
Cc1cc(N2CCNC[C@@H]2C)ccc1N1CCN(Cc2ccccc2)[C@@H](C)C1,.,.,-1,.,.,.,.
Nc1ncc([N+](=O)[O-])cc1Br,-11,2,5.4*,8,-5,-2,2
Cc1ccc(-c2cc(=O)c3cc(F)ccc3[nH]2)cc1,-2,-2,-1,21,-15,-4,.
COc1ccc(/C=N/Nc2cc(C)nc(NS(=O)(=O)c3ccc(C)cc3)n2)cc1,-2,4,3,-6,-11,1,.
Cc1ccc(S(=O)(=O)N2[C@H](CC(=O)c3cccs3)OC[C@@H]2C(C)C)cc1,.,.,0,.,.,.,.
Cc1sc(-c2ccncc2)nc1OC(=O)c1ccc(Cl)cc1,2,-6,0,-50,-8,9,.
COc1ccc2c(c1)[C@@H](NC(=O)c1ccncc1)[C@@H]1Cc3ccccc3[C@H]21,.,.,-2,.,.,.,.
COc1ccc2[nH]c(C(=O)N/N=C/c3ccccc3OC)cc2c1,-5,-1,5.8*,-35,2,7,5.4*
COc1ccc(-n2sc3ccccc3c2=O)cc1,5,.,1,.,.,.,.
COc1ccc(S(=O)(=O)N(Cc2ccccc2)Cc2nc3ccccc3c(=O)[nH]2)cc1,2,0,0,-12,-6,3,.
COCC(=O)N(C)[C@H]1C[C@H]2c3[nH]c4ccccc4c3CCN2C(=O)[C@H]1[C@H](C)O,-1,.,1,.,.,.,.
CC(=O)C1=C(O)C(=O)N(Cc2cccnc2)C1c1ccccc1 (stereo not given),-7,-8,6.4*,3,-24,0,2
COc1ccc(-c2cc(C(F)(F)F)n3nc(C(=O)N4CCOCC4)nc3n2)cc1,-6,0,7.7*,18,-10,-4,4.9*
COc1ccc(C(=O)/C(C#N)=N/Nc2ccccc2[N+](=O)[O-])cc1,-1,-1,3,10,2,-2,.
Nc1n[nH]c(N)c1N=Nc1ccc(Cl)cc1,-5,5,6.1*,-17,-13,3,3
Cc1cc2c(c(=O)o1)[C@@]1(C(=O)N(C)c3ccccc31)C1=C(CC(C)(C)OC1=O)O2,.,.,0,.,.,.,.
Cc1ccc(C(=O)N/N=C\c2ccc(Br)o2)o1,-10,-3,6.4*,0,2,0,6.7*
Nc1ccc(-c2nc3ccc(C(=O)O)cc3s2)cc1,-4,0,5.9*,7,15,-1,7.2*
COc1ccc2c(Cl)c(-c3nnc(SCC(N)=O)n3C)sc2c1,-8,-2,-1,-1,5,0,.
C[C@H]1[C@@H]2C[C@@]3(O[C@H](c4ccc(C(F)(F)F)cc4)N=C3C[C@@H]1c1ccccc1)N(Cc1ccncc1)C2=O,.,.,0,.,.,.,.
COC(=O)[C@]12C[C@H](CC(=O)N3CCSCC3)C(=O)N(Cc3ccccc3)C1=C[C@H](C(C)(C)C)O[C@@H]2C,.,.,1,.,.,.,.
COc1ccc(/C=N/N=C2/NC(=O)C(CC(=O)O)S2)cc1OCc1ccccc1Cl (stereo not given),-10,5,6.5*,14,-18,-3,6.4*
O=C(C1=C(O)C(=O)N(CCOCCO)C1c1cccc([N+](=O)[O-])c1)c1cccs1 (stereo not given),-8,-2,5.0*,11,23,-2,4
CN(C)C=NC(=O)/C(C#N)=C1\CCc2ccccc2N1,-15,1,6.3*,16,3,-4,3
SMILES,bovine MsrA act,HTR5A ag,MsrA inhibitor,OPRM1-OPRD1 inv,HTR5A inv ctr,OPRM1-OPRD1 ag,MsrA conf
CN(C)c1ccc(/C=C(\NC(=O)c2ccccc2)C(=O)NCc2cccnc2)cc1,-4,-3,4,6,8,-1,.
Cc1nn(-c2ccccc2)c(N)c1N=Nc1ccccc1,-6,0,5.3*,-15,-13,3,2
O=C(N/N=C/c1ccc[nH]1)c1ccc(O)cc1,-3,1,5.3*,-3,-3,1,4
O=c1c(-c2ccccc2)coc2c(CN3CCCC3)c(O)ccc12,-5,-2,5.5*,16,8,-3,2
CCN(CC)c1ccc(C(=O)OCC(=O)Nc2ccccc2-c2ccccc2)cc1,-8,0,5.8*,-34,6,5,3
O=C(CCN1C(=O)S/C(=C/c2ccccc2)C1=O)Nc1ccc(C(=O)O)c(O)c1,-6,2,5.7*,21,-7,-4,2
N#CC1=C(N)Oc2ccc3ccc(O)cc3c2C1c1cccnc1 (stereo not given),-6,6,6.7*,10,2,-2,6.6*
O=C(O)c1ccc(/C=N/NC(=O)c2ccc(NS(=O)(=O)c3cccs3)cc2)cc1,-5,2,5.5*,2,-10,0,5.5*
COc1cc(/C=N/NC(=O)c2cc(-c3ccccc3)nc3ccccc23)ccc1O,-3,5,5.0*,13,-16,-3,4
O=C(C(=O)N1CCN(C(=O)c2cc(C(F)(F)F)cc(C(F)(F)F)c2)CC1)c1cccc(C(F)(F)F)c1,.,.,0,.,.,.,.
CN(C)CCNC(=S)Nc1ccccc1Cl,-3,-3,0,6,8,-1,.
CCOC(=O)C1CSCCS(=O)(=O)N1Cc1ccccc1F (stereo not given),.,.,1,.,.,.,.
CC(=O)N1c2ccccc2NC2=C(C(=O)CCC2)C1c1ccco1 (stereo not given),-17,7,4.9*,-25,-33,5,3
[O-][N+]1=c2ccc(Nc3ccccc3)cc2=NC12CCCCC2,0,7,11*,-7,-17,1,8.6*
COc1ccc(Sc2cccc3c2S(=O)(=O)N([C@H](C)c2ccccc2)C[C@@H](COCc2ccccc2)O3)cc1OC,.,.,0,.,.,.,.
COc1ccc(C(C)(C)C)cc1N1C(=O)[C@@H]2CSCCS(=O)(=O)N2C1=O,.,.,0,.,.,.,.
Cc1cc2c(cc1C)-n1nnnc1C(N(C)Cc1ccccc1)C(=O)N2 (stereo not given),.,.,0,.,.,.,.
COC(=O)CNC(=O)c1ccc(=O)oc1,-7,-4,5.8*,4,13,-1,5.3*
NS(=O)(=O)c1ccc(-c2ccc(/C=N/NC(=O)c3ccccc3O)o2)cc1,-5,-3,4.9*,12,-14,-2,4
